Shown are actives, neighbours in structure and some others; about 0.92% of the full set was active somewhere.
AGP1-GFP MLPCN – yeast TOR pathway AGP1-GFP modulation | 0.02% of 320,000 active | GFP response vs DMSO, % at 10 µM | S. cerevisiae AGP1-GFP multiplex flow cytometry, 3 h; GFP as percent of DMSO wells | AID 2066;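 active = GFP response relative to DMSO above a set limit, near screen average plus 3 SD, cut at about 150% in these data; inconclusive = fewer than 70 cells counted for the yeast strain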;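 note: median GFP channel fluorescence of the gated AGP1 strain per well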
LAP4 TOR yeast – modulators of TOR pathway LAP4-GFP in S. cerevisiae; S. cerevisiae LAP4-GFP multiplex, flow cytometry GFP, 3 h; median GFP as percent of DMSO wells; GFP response vs DMSO, % at 10 µM; 0.34% of 320,000 active;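 active = GFP response vs DMSO above a set limit, about the screen mean plus 3 SD, cut at about 150% in these data; inconclusive = under 70 cell events counted for the yeast strain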
MEP2-GFP yeast – alters MEP2-GFP fluorescence in TOR pathway yeast screen; S. cerevisiae MEP2-GFP strain, flow cytometry GFP, 3 h; 100% = DMSO control level; GFP response vs DMSO, % at 10 µM; 0.51% of 330,000 active;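 active = GFP response versus DMSO above a set limit, roughly screen mean plus 3 SD, cut at about 180% in these data; inconclusive = fewer than 70 cells counted for a yeast strain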;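 note: median GFP fluorescence of the barcode-gated MEP2-GFP cells per well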
CIT2-GFP yeast – yeast TOR pathway CIT2-GFP modulation | S. cerevisiae CIT2-GFP strain, flow cytometry, 3 h; 100 means same as DMSO wells | 0.065% of 320,000 active | GFP response vs DMSO, % at 10 µM;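 active = GFP response relative to DMSO above a set limit, near the screen mean plus 3 SD, cut at about 150% in these data; inconclusive = Fewer than 70 cells measured for a yeast strain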;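 note: ratio of well median GFP fluorescence to mean of DMSO wells on the plate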
RPL19A-GFP yeast – modulators of TOR pathway RPL19A-GFP in S. cerevisiae; 0.3% of 330,000 active; S. cerevisiae RPL19A-GFP strain, flow cytometry, 3 h; hits give low values; percent response vs DMSO, % at 10 µM;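 active = percent response vs DMSO below 50%; inconclusive = fewer than 70 events counted for the yeast strain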;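 note: median channel GFP fluorescence of the barcoded RPL19A-GFP strain; ratio of sample median GFP to plate DMSO average so 100% = DMSO; lower means less RPL19A-GFP as with rapamycin TOR inhibition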
* marks the source's active call; other numbers are inactive results; [ ] = another dose, or the depositor's remark.

What do the screens show for `C=CCn1c(=N)c(C(=O)NCCCOC)cc2c(=O)n3cccc(C)c3nc21`?
LAP4 TOR yeast: 83; MEP2-GFP yeast: 173; CIT2-GFP yeast: inconclusive; RPL19A-GFP yeast: 34*[may fluoresce violet]

How did Cc1ccc(/C=C/C(=O)NC2CCCCCCC2)o1 do in these assays?
AGP1-GFP MLPCN: 85; LAP4 TOR yeast: 170*; MEP2-GFP yeast: 82; CIT2-GFP yeast: 87; RPL19A-GFP yeast: 101

What do the screens show for `COc1ccc(N=N/C(=C\O)C(=O)c2cccs2)cc1`?
AGP1-GFP MLPCN: 78; LAP4 TOR yeast: 109; MEP2-GFP yeast: 93; CIT2-GFP yeast: 74; RPL19A-GFP yeast: 96

Results for O=C(NC(=S)Nc1ccc(O)cc1)c1ccccc1Cl ?
AGP1-GFP MLPCN: 101; LAP4 TOR yeast: 104; MEP2-GFP yeast: 106; CIT2-GFP yeast: 84; RPL19A-GFP yeast: 99

Results for CC(CCc1ccccc1)NC(=O)CSc1nc(N)cc(N)n1 (configuration not stated) ?
AGP1-GFP MLPCN: 108; LAP4 TOR yeast: 106; MEP2-GFP yeast: 100; CIT2-GFP yeast: 105; RPL19A-GFP yeast: 104

How did COc1ccccc1NC(=O)CCn1c(=O)c2cccn2c2ccccc21 do in these assays?
AGP1-GFP MLPCN: 98; LAP4 TOR yeast: 100; MEP2-GFP yeast: 106; CIT2-GFP yeast: 98; RPL19A-GFP yeast: 96

How did O=C(Nc1ccccc1N1CCOCC1)c1ccc(N2CCOCC2)c([N+](=O)[O-])c1 do in these assays?
AGP1-GFP MLPCN: 102; LAP4 TOR yeast: 103; MEP2-GFP yeast: 101; CIT2-GFP yeast: 102; RPL19A-GFP yeast: 98

Results for CCCCOC(=O)Nc1ccc(S(=O)(=O)Nn2cnnc2)cc1 ?
AGP1-GFP MLPCN: inconclusive; LAP4 TOR yeast: 73; MEP2-GFP yeast: 278*[may fluoresce violet]; CIT2-GFP yeast: inconclusive; RPL19A-GFP yeast: 39*[may fluoresce violet]

What do the screens show for `COc1cc2c(C(=O)N3CCN(C4CCCCC4)CC3)cn(CC(C)C)c(=O)c2cc1OC`?
AGP1-GFP MLPCN: 23; LAP4 TOR yeast: 93; MEP2-GFP yeast: 201*[may fluoresce violet]; CIT2-GFP yeast: inconclusive; RPL19A-GFP yeast: 49*[may fluoresce violet]

What do the screens show for `Cc1ccc(-c2ccc(CCC(=O)O)o2)cc1`?
AGP1-GFP MLPCN: 82; LAP4 TOR yeast: 158*; MEP2-GFP yeast: 100; CIT2-GFP yeast: 99; RPL19A-GFP yeast: 99

What do the screens show for `CCOC(=O)C1(CCCc2ccccc2)CCN(C(=O)c2cc(C)nn2CC)CC1`?
AGP1-GFP MLPCN: 129; LAP4 TOR yeast: 137; MEP2-GFP yeast: 615*; CIT2-GFP yeast: 151*; RPL19A-GFP yeast: 83

What do the screens show for `CN(C)/C=C/C(=O)c1cnc(-c2ccccc2)s1`?
AGP1-GFP MLPCN: 15; LAP4 TOR yeast: 156*[may fluoresce violet]; MEP2-GFP yeast: 106; RPL19A-GFP yeast: 62

What do the screens show for `Cc1nn(C)c(C(=O)N/N=C/c2cccnc2)c1Br`?
AGP1-GFP MLPCN: 102; LAP4 TOR yeast: 107; MEP2-GFP yeast: 101; CIT2-GFP yeast: 102; RPL19A-GFP yeast: 101

What do the screens show for `COc1ccc(-c2csc(NC(=S)NC(=O)/C=C/c3ccc(C(C)C)cc3)n2)cc1OC`?
AGP1-GFP MLPCN: 105; LAP4 TOR yeast: 97; MEP2-GFP yeast: 106; CIT2-GFP yeast: 108; RPL19A-GFP yeast: 102

How did OCCCc1nc2n(n1)C(c1ccccc1)C=C(c1ccccc1)N2 (configuration not stated) do in these assays?
AGP1-GFP MLPCN: 98; LAP4 TOR yeast: 94; MEP2-GFP yeast: 87; CIT2-GFP yeast: 93; RPL19A-GFP yeast: 100

How did O=C(Cn1c(=O)oc2cc(S(=O)(=O)N3CCCC3)ccc21)Nc1ccccc1Br do in these assays?
AGP1-GFP MLPCN: 82; LAP4 TOR yeast: 97; MEP2-GFP yeast: 191*; CIT2-GFP yeast: 88; RPL19A-GFP yeast: 51

How did COc1ccc(CCC(C)NC(=O)Cc2ccc(OC)c(OC)c2)c(OC)c1 (configuration not stated) do in these assays?
AGP1-GFP MLPCN: 99; LAP4 TOR yeast: 96; MEP2-GFP yeast: 99; CIT2-GFP yeast: 94; RPL19A-GFP yeast: 100

How did CCOc1ccc(NC(=O)C/C(C)=N/NC(=O)COc2ccc(Br)cc2C)cc1 do in these assays?
AGP1-GFP MLPCN: 27; LAP4 TOR yeast: 96; MEP2-GFP yeast: 252*[may fluoresce violet]; CIT2-GFP yeast: inconclusive; RPL19A-GFP yeast: 61

Results for CCOc1ccccc1C(=O)N(CCC(=O)OC)c1ccccn1 ?
AGP1-GFP MLPCN: 93; LAP4 TOR yeast: 85; MEP2-GFP yeast: 90; CIT2-GFP yeast: 93; RPL19A-GFP yeast: 95

Results for COc1ccc(NC(=S)NC(=O)c2ccccc2Cl)cc1 ?
AGP1-GFP MLPCN: 18; LAP4 TOR yeast: 93; MEP2-GFP yeast: 177*[may fluoresce violet]; CIT2-GFP yeast: inconclusive; RPL19A-GFP yeast: 79

What do the screens show for `CC1(C)C(N(O)C(=O)Nc2ccc(Cl)cc2)N(c2ccc(Cl)cc2)C(=O)N1CC(=O)NN` (configuration not stated)?
AGP1-GFP MLPCN: 23; LAP4 TOR yeast: 103; MEP2-GFP yeast: 269*[may fluoresce violet]; CIT2-GFP yeast: inconclusive; RPL19A-GFP yeast: 62

How did O=S(=O)(/N=C(\c1ccccc1)N1CCOCC1)c1ccc(Cl)cc1 do in these assays?
AGP1-GFP MLPCN: 105; LAP4 TOR yeast: 94; MEP2-GFP yeast: 101; CIT2-GFP yeast: 104; RPL19A-GFP yeast: 102

How did CCN(CC)CCCN(Cc1cc2cc3c(cc2[nH]c1=O)OCO3)C(=S)Nc1ccccc1 do in these assays?
AGP1-GFP MLPCN: 120; LAP4 TOR yeast: 153*; MEP2-GFP yeast: 103; CIT2-GFP yeast: 110; RPL19A-GFP yeast: 65

How did O=C1CSC(c2cn(-c3ccccc3)nc2-c2ccc3c(c2)OCCO3)N1CCN1CCOCC1 (configuration not stated) do in these assays?
AGP1-GFP MLPCN: 28; LAP4 TOR yeast: 95; MEP2-GFP yeast: 351*[may fluoresce violet]; CIT2-GFP yeast: inconclusive; RPL19A-GFP yeast: 37*[may fluoresce violet]

How did CC(=O)c1ccc(S(=O)(=O)Nc2cccc(-c3cn4c(n3)SCC4)c2)cc1 do in these assays?
AGP1-GFP MLPCN: 101; LAP4 TOR yeast: 92; MEP2-GFP yeast: 105; CIT2-GFP yeast: 107; RPL19A-GFP yeast: 108

How did Cc1ccc(S(=O)(=O)N2CCN(CCc3ccccc3)CC2)c(C)c1 do in these assays?
AGP1-GFP MLPCN: 102; LAP4 TOR yeast: 100; MEP2-GFP yeast: 108; CIT2-GFP yeast: 104; RPL19A-GFP yeast: 101

How did O=c1oc(-c2cccc(Cl)c2)nc2c1cnn2-c1ccccc1 do in these assays?
AGP1-GFP MLPCN: 23; LAP4 TOR yeast: 101; MEP2-GFP yeast: 208*[may fluoresce violet]; CIT2-GFP yeast: inconclusive; RPL19A-GFP yeast: 57

Screens as filed in PubChem.
